From PubChem BioAssay
Sampled rows, rich in hits. Any-hit rate of the full collection: about 5.4%.
CtBP-E1A blk = blocks the CtBP interaction with E1A; AlphaScreen GST-E1A/His-CtBP binding, 1536-well; hits give low values; activity change, % (concentration not given with the values); actives 0.49% (n = 340,000); AID 651724; in the data active = activity change below about -65%; inconclusive = mostly about -30% to -63%; also: % is scaled to controls: 0 for no effect and ±100 for the full control effect
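Protein mix (5X: 125 nM each GST-E1A, His-CtBP) was incubated with pinned compound 2 h at 37 deg C in dark, in 50 mM Tris pH 8.0 buffer with 300 mM NaCl. Glutathione donor and nickel acceptor beads followed; AlphaScreen signal read after 1 h.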
Gal4-VP16 FLuc = inhibits Gal4-VP16 luciferase reporter, ROR gamma counter-screen | actives 3.5% (n = 310,000) | Potency, µM (doses to about 53.6 µM), inactives show top-dose activity, negative = inhibition, actives largely listed as inhibitors | Drosophila S2 Gal4-VP16 UAS-luciferase, luminescence, 20 h;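 also: Gal4-VP16 expression switched on by copper sulfate through the metallothionein promoter; potency is read from the fitted curve at half-maximal effect; % is scaled to controls: 0 for no effect and ±100 for the full control effect; nearly all actives have a fitted effect of over 50% in size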
RORgamma inh = blocks mouse ROR gamma transcriptional activity. AID 2551. actives 5.4% (n = 310,000). P51450. Potency, µM (doses to about 53.6 µM), for the others: at the top dose activity change, negative = inhibition, actives largely listed as inhibitors. Drosophila S2 Gal4-RORgamma UAS-luciferase reporter, 20 h; also: potency is read from the fitted curve at half-maximal effect; % is scaled to controls: 0 for no effect and ±100 for the full control effect; nearly all actives have a fitted effect of over 60% in size
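ROR gamma transcriptional activity was tracked as Gal4-UAS luciferase output in stably transfected Drosophila Schneider cells, with compound added 1 hr before 700 uM copper sulfate induction and a 20 hr ambient-temperature incubation.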
Six1-Eya2 inh = inhibitors of human Six1/Eya2 interaction | Q15475+O00167 | AlphaScreen GST-Six1/His-Eya2 binding, biochemical; hits give low values | activity change, % (test concentration not listed) | actives 0.56% (n = 360,000); in the data active = activity change below about -65%; inconclusive = mostly about -30% to -63%; also: % is scaled to controls: 0 for no effect and ±100 for the full control effect
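AlphaScreen luminescence read after one hour at 37 °C in darkness. Pin-transferred compounds met GST-Six1 and His-Eya2 protein (5X stock 250 nM/500 nM) plus glutathione donor and Ni-chelate acceptor beads (5X, 50 ug/mL).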
p53 reactivator = re-activators of mutant p53; H1299 p53-A138V BP100-luciferase reporter, luminescence, 24 h; Potency, µM (titrated, usually from 92.2 µM), for inactives: at the top dose activity change, positive = activation, most hits filed as activators; actives 0.063% (n = 320,000); also: potency is read from the fitted curve at half-maximal effect; % of control where 0% means no effect; nearly all actives have a fitted effect of over 45% in size
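H1299 (p53-null), stable ts p53-A138V + BP100-Luc; 1000 cells/well, Opti-MEM/10% FBS; cpd 4 pt, 1:5; 24 h, 37 deg C, 5% CO2; detection reagent 10 min RT; luminescence.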
* hit, by the source's call; u = inconclusive; x = no result shown; [ ] = remark or other dose. Unless noted, calls follow the shape of the dose curve; as a rule, active = well fitted curve in the direction sought with a large enough effect; inconclusive = small, poorly fitted or top-dose-only effect, or another doubt; inactive = no such curve, though single readings can be large; an effect the other way counts as inactive or inconclusive.

SMILES	CtBP-E1A blk	Gal4-VP16 FLuc	RORgamma inh	Six1-Eya2 inh	p53 reactivator
COc1cccc(NC(=S)NC(=O)c2cncc(Br)c2)c1	2.4	x	x	-0.1	x
C/C(CC(=O)N1CCCC1)=N\NC(=O)c1cc2ccccc2cc1O	x	u	6.31µM*	-7.0	u
Cc1ccccc1C(=O)NC(=S)NCC1CCCO1 (stereo not drawn)	-1.8	u	14.1µM*	-8.4	1.6%
COc1ccc2[nH]c(=O)c3c(c2c1)OC(C)(C)C=C3	4.8	25.1µM*	-11.6%	2.5	u
CCN(CC)CCNc1ncnc2c1[nH]c1ccc(OC)cc12	x	-0.9%	22.8%	x	14.6%
COc1ccc(NC(=S)Nc2cccc(C)n2)cc1	-19.6	4.47µM*	u	-8.8	3.0%
CCOC(OCC)c1cn(Cc2ccc3c(c2)C(=O)c2ccccc2C3=O)nn1	x	-4.9%	-3.5%	x	11.1%
Cc1cccc(-n2c(=S)[nH]c3sc4c(c3c2=O)CCc2ccccc2-4)c1	3.4	1.41µM*	0.355µM*	4.6	-3.8%
COc1ccc(C(=O)/C=C/C(=O)N(CC(=O)NC2CCCCC2)Cc2cccs2)c(O)c1	-2.5	5.01µM*	7.94µM*	-0.4	-13.1%
Nc1cccc(-c2nc3ccccc3s2)c1	0.1	-28.7%	u	-1.1	u
CCOC(=O)C1=C(c2ccccc2)NC(=O)NC1c1cc(OC)c(O)c([N+](=O)[O-])c1 (stereo not drawn)	x	1.4%	2.6%	-2.0	x
COc1ccc(/C=N/NC(=O)c2cnccn2)c(OC)c1OC	x	-1.4%	3.1%	1.0	0.1%
Cc1cc(Sc2nnc(/N=C/N(C)C)s2)c2ccccc2n1	x	u	8.91µM*	5.0	-11.7%
O=C(NNC(=S)Nc1cccc2ccccc12)c1cccc(Br)c1	-10.5	u	-34.2%	-11.7	5.6%
Cc1cccc(C)c1NC(=O)C(c1ccccc1F)n1c(=O)c(-c2ccccc2)nc2ccccc21 (stereo not drawn)	0.0	x	x	20.4	x
COCc1ccc(CN2CCCC(C(=O)Nc3ccc(-c4cscn4)cc3)C2)o1 (stereo not drawn)	-5.8	-1.5%	14.6%	-2.5	-2.2%
O=C(CCC(=O)OCC(=O)c1ccc(-c2ccccc2)cc1)Nc1cccc2cccnc12	8.9	3.98µM*	1.58µM*	7.6	10.0%
COc1cc(-c2nc3ccccc3s2)ccc1O	-10.0	-10.1%	-7.2%	-1.5	u
O=C(CCN1C(=O)c2ccccc2C1=O)NC(=S)Nc1ccccc1Cl	-5.0	u	u	-9.0	0.0%
COc1ccc(/C=N/NC(=S)NCCc2ccccc2)cc1	x	7.94µM*	3.55µM*	-4.1	-1.4%
CCOC(=O)NC(=S)c1ccc[nH]1	-10.1	u	12.6µM*	8.7	-4.1%
CC(=O)N/C(=C\c1ccccc1)C(=O)OCC(=O)NC1CCS(=O)(=O)C1 (stereo not drawn)	1.8	x	x	2.1	-1.4%
COc1ccc(C(=O)C(CN2CCOCC2)c2ccccc2)cc1F (stereo not drawn)	3.1	11.2µM*	11.2µM*	-2.4	-48.5%
Cc1c(CCC(=O)O)c(=O)oc2cc3oc4c(c3cc12)CCCC4	3.7	u	u	0.9	-8.8%
CC(C)(C)OC(=O)C(C)(C)Sc1nnc(N)s1	-9.4	-1.5%	-3.3%	-18.8	-1.5%
SMILES	CtBP-E1A blk	Gal4-VP16 FLuc	RORgamma inh	Six1-Eya2 inh	p53 reactivator
COc1cccc(C(=O)/C=C/Nc2ccc(NC(C)=O)cc2)c1	2.9	5.2%	u	-1.1	u
C=CCNC(=S)Nc1sc2c(c1C(=O)OCC)CCN(C(=O)OCC)C2	-3.8	6.31µM*	2.51µM*	0.9	x
COc1ccc(N=CC2=C(O)c3ccccc3C2=O)cc1	2.3	u	3.16µM*	1.1	x
CC(=O)Nc1ccc(-c2cc(C(=O)O)c3ccccc3n2)cc1	-4.7	u	10µM*	2.3	-1.9%
O=C(CCSc1ccccc1)Nc1nccs1	7.9	15.5%	1.3%	4.4	6.8%
CNC(=O)NC(=O)CSc1nc2cc(C(=O)OC)ccc2c(=O)n1-c1ccccc1	-1.1	22.4µM*	-44.3%	1.6	-5.4%
COc1ccc2[nH]c(O)c(N=O)c2c1	7.8	u	0.3%	0.2	-4.1%
C=CCNC(=O)c1ccc(Cn2cc(C(F)(F)F)ccc2=O)cc1	5.0	-1.3%	-0.9%	7.3	-0.3%
O=C(N/N=C/c1ccc(Br)s1)c1cccc([N+](=O)[O-])c1	20.9	1µM*	0.447µM*	-16.3	-3.5%
Cc1sc2cc3c(c(C(=O)c4ccccc4)[n+]2c1C)-c1cccc2cccc-3c12	1.0	11.2µM*	u	-19.4	-17.2%
COc1ccc(Cl)cc1-c1cc(C(=O)NCC2CCCCC2)[nH]n1	0.1	x	x	-9.8	x
